Marburg entry inh: blocks Marburg virus binding to or entry into cells; Marburg virus pseudotyped entry inhibition, cell reporter; 1.8% of 300,000 active; Potency, µM (doses to about 37.8 µM), inactives show at the top dose activity change, negative = inhibition, most hits filed as inhibitors; calls by dose curve; tested in HEK293 cells; note: potency is the fitted concentration of half-maximal effect; % is set by controls: 0 for no effect and ±100 for the full control effect
Shiga toxin inh: inhibitors of Shiga toxin in Vero cells; Vero cells, Shiga toxin protein synthesis inhibition reporter; inhibition, % at 38.7 µM; 9.2% of 290,000 active; in the data active = inhibition mostly above about 28%, no sharp cut-off; inactive = mostly below about 43%; note: 0% is about no effect
Lassa entry inh: Lassa virus entry inhibition | Lassa virus pseudotype entry inhibition, cell reporter | Potency, µM (doses to about 37.9 µM), inactives show top-dose activity change, negative = inhibition, hits mostly inhibitors | 1.2% of 300,000 active | AID 540256; calls by dose curve; tested in HEK293 cells; note: potency is the fitted concentration of half-maximal effect; % is set by controls: 0 for no effect and ±100 for the full control effect; nearly all actives have a fitted effect of over 50% in size
Pf growth 96h: P. falciparum growth inhibition at 96 hour, primary screen for plastid delayed-death inhibitors | 6.9% of 320,000 active | Potency, µM (doses to about 28.7 µM), for inactives: at the highest dose activity change, negative = inhibition, actives largely listed as inhibitors | P. falciparum luciferase reporter growth, 96 h | AID 504834; note: potency is the fitted concentration of half-maximal effect; % is set by controls: 0 for no effect and ±100 for the full control effect
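Compounds incubated with erythrocytes infected by luciferase-expressing P. falciparum (2% hematocrit, 0.05% parasitemia final) for 96 hours, 37 C in 5% CO2. Growth inhibition scored as decreased luciferase luminescence.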
CHX counter: counter-screen for Shiga toxin inhibitors: cycloheximide protein synthesis inhibition. cell reporter, cycloheximide protein synthesis inhibition counterscreen. max response, %. 12% of 300,000 active. AID 2314; in the data active = max response mostly above about 13%, no sharp cut-off; inactive = mostly below about 14%; note: read at 38.3 µM for the half of the compounds with a filed dose; 0% is about no effect
Pf growth 48h: P. falciparum growth inhibition at 48 hours (one generation); 5.9% of 310,000 active; AID 504832; P. falciparum luciferase growth in erythrocytes, 48 h; Potency, µM (doses to about 28.7 µM), without a hit: top-dose activity change, negative = inhibition, actives largely listed as inhibitors; note: potency is the fitted concentration of half-maximal effect; % is set by controls: 0 for no effect and ±100 for the full control effect
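Cell-based growth assay: transgenic P. falciparum expressing firefly luciferase, cultured in red cells within RPMI 1640 containing 0.5% w/v Albumax, 24 mM bicarbonate and gentamycin. A drop in luciferase activity indicates inhibition.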
* marks the source's active call; other numbers are inactive results; [ ] = another dose, or the depositor's remark. Sampled rows, rich in hits. Any-hit rate of the full collection: about 19%. Unless noted, calls come from the whole dose curve; as a rule, active = well fitted inhibition curve with a large enough effect; inconclusive = small, poorly fitted or top-dose-only effect, or another doubt; inactive = no such curve, though single readings can be large or run the other way.

For Cc1ccc(S(=O)(=O)N2CCCN(C(C)c3nc4ccccc4c(=O)[nH]3)CC2)cc1 (configuration not stated) the results were Pf growth 96h 13µM* and Pf growth 48h inconclusive.
`CCOc1ccccc1NC(=O)C(OC(=O)c1cc(C)oc1C)c1ccccc1` (configuration not stated) gave Marburg entry inh inconclusive, Shiga toxin inh 15, Lassa entry inh inconclusive, Pf growth 96h inconclusive, CHX counter -1 and Pf growth 48h 13µM*.
Screening CC1CCN(C(=O)N2c3ccccc3Sc3ccccc32)CC1 returned Marburg entry inh inconclusive, Shiga toxin inh -18, Lassa entry inh inconclusive and CHX counter -7.
Screening Cc1cc2nc(CCN(Cc3cccnc3)C(=S)Nc3ccccc3)[nH]c2cc1C returned Marburg entry inh -27%, Shiga toxin inh 5, Lassa entry inh -25%, Pf growth 96h 7.4µM*, CHX counter 5 and Pf growth 48h 12µM*.
O=C(NCc1cccc(F)c1)c1noc2c1CCCC2 was read as Shiga toxin inh 54*, Pf growth 96h inconclusive, CHX counter 39* and Pf growth 48h 35%.
O=C(Nc1cccnc1Cl)c1cc([N+](=O)[O-])ccc1Cl was read as Marburg entry inh inconclusive, Shiga toxin inh 21, Lassa entry inh inconclusive, Pf growth 96h inconclusive, CHX counter 18 and Pf growth 48h -23%.
For O=C(C#Cc1ccccc1)c1cccc([N+](=O)[O-])c1 the results were Marburg entry inh 13µM*, Shiga toxin inh -15, Lassa entry inh inconclusive, Pf growth 96h 31% and CHX counter -2.
Screening NNC(=S)Nc1c(F)cc(F)cc1Br returned Marburg entry inh 8%[46.1 µM], Shiga toxin inh -6, Lassa entry inh inconclusive, Pf growth 96h inconclusive, CHX counter 2 and Pf growth 48h -29%.
For CCCSC1=NN2CCCC(=O)N=C2S1 the results were Marburg entry inh 2%[46.1 µM], Shiga toxin inh 93*, Lassa entry inh inconclusive, Pf growth 96h 71%, CHX counter 27* and Pf growth 48h 212%.
`Cc1cc(Nc2cccc(F)c2)nc(-c2ccccc2O)n1` gave Marburg entry inh inconclusive, Shiga toxin inh 25, Lassa entry inh 0%, Pf growth 96h 2%, CHX counter 14 and Pf growth 48h inconclusive.
CCOC(=O)c1c(-c2ccccc2)nnn1-c1nc(OCC)nc(N2CCCCC2)n1 was read as Marburg entry inh inconclusive, Shiga toxin inh -2, Lassa entry inh inconclusive, Pf growth 96h 34%, CHX counter -2 and Pf growth 48h inconclusive.
Screening CCOC(=O)c1cc(-c2ccccc2)n(CCC(=O)N2CCN(c3ccccn3)CC2)c1C returned Marburg entry inh 2%, Shiga toxin inh -10, Lassa entry inh inconclusive, Pf growth 96h 13µM*, CHX counter -5 and Pf growth 48h inconclusive.
Screening CCn1c(N2CCN(C(=O)Nc3ccc(F)cc3)CC2)nc2ccccc21 returned Marburg entry inh 0%, Shiga toxin inh -19, Lassa entry inh 1%, Pf growth 96h 15%, CHX counter -1 and Pf growth 48h inconclusive.
Screening O=C(CCCl)Nc1cccc2cccnc12 returned Shiga toxin inh 36 and CHX counter 48*.
CS(=O)(=O)N(CC(=O)Nc1ccc2c(c1)OCCO2)Cc1ccccc1 was read as Marburg entry inh 4%, Shiga toxin inh -6, Lassa entry inh -2%, CHX counter 0 and Pf growth 48h -6%.
For CCC(=O)Nc1cccc(C(=O)/C=C/c2ccccc2)c1 the results were Marburg entry inh inconclusive, Shiga toxin inh 38, Lassa entry inh 10µM*, Pf growth 96h inconclusive, CHX counter 25* and Pf growth 48h 44%.
Screening Cc1cccn2cc(-c3ccc(S(=O)(=O)N4CCCCC4)cc3)nc12 returned Marburg entry inh inconclusive, Shiga toxin inh 16, Lassa entry inh inconclusive, Pf growth 96h 10µM*, CHX counter -2 and Pf growth 48h 17%.
For O=[N+]([O-])c1ccc(N2CCN(S(=O)(=O)Cc3ccccc3)CC2)cc1N1CCOCC1 the results were Marburg entry inh inconclusive, Shiga toxin inh -9, Lassa entry inh 13µM*, Pf growth 96h -2%, CHX counter 1 and Pf growth 48h -11%.
Cc1cc(C(=O)Nc2c(F)cc(F)cc2Br)cs1 was read as Shiga toxin inh 10, Pf growth 96h 15µM*, CHX counter 14 and Pf growth 48h 3%.
For N/C(COc1ncn(-c2ccccc2)n1)=N\S(=O)(=O)c1ccccc1 the results were Marburg entry inh -6%[46.1 µM], Shiga toxin inh 16, Lassa entry inh -5%[46.1 µM], Pf growth 96h 24%, CHX counter -3 and Pf growth 48h 14%.
For C=CCN1C(=O)CSc2ccc(C(=O)NCc3ccco3)cc21 the results were Marburg entry inh -3%, Shiga toxin inh 8, Lassa entry inh -17%, Pf growth 96h inconclusive, CHX counter 11 and Pf growth 48h -29%.
For CCOC(=O)Nc1ccc2nc3n(c(=O)c2c1)CCCCC3 the results were Marburg entry inh 10%, Shiga toxin inh 45*, Lassa entry inh 10%, Pf growth 96h 0%, CHX counter 31* and Pf growth 48h 34%.
For Cc1cc(Nc2ccccc2)nc(-c2ccccc2O)n1 the results were Marburg entry inh 2%, Shiga toxin inh 107*, Lassa entry inh 8%, CHX counter 35* and Pf growth 48h 29%.
Screening CC(C)n1nnnc1CN1CCN(C)CC1 returned Marburg entry inh 11%[46.1 µM], Shiga toxin inh -8, Lassa entry inh 7%, Pf growth 96h 0%, CHX counter -1 and Pf growth 48h 2%.
O=C1OC(c2ccccc2)(c2ccc3cc(O)ccc3c2)c2ccccc21 (configuration not stated) was read as Marburg entry inh 5.6µM* and Lassa entry inh -28%[46.1 µM].
CCOc1ccc2nc(NC(=O)c3nc(SC(C)C)ncc3Cl)sc2c1 was read as Marburg entry inh 17%[46.1 µM] and Lassa entry inh -9%[46.1 µM].
Screening CCCNC(=O)C/C(C)=N/NC(=O)C(=O)Nc1ccccn1 returned Shiga toxin inh 29, Pf growth 96h inconclusive, CHX counter 26* and Pf growth 48h 14%.
Screening CCn1c(=O)c(C(=O)CN2CCN(S(=O)(=O)c3ccccc3)CC2)c(N)n(Cc2ccccc2)c1=O returned Marburg entry inh 19%, Shiga toxin inh -3, Lassa entry inh -3%, Pf growth 96h inconclusive, CHX counter -5 and Pf growth 48h -12%.
Screening COc1cc2c(c(OC)c1OC)-c1c(cc3c(c1O)OCO3)C[C@@H](C)[C@@H](C)C2 returned Shiga toxin inh -11, Pf growth 96h 10µM*, CHX counter -8 and Pf growth 48h inconclusive.

Assay outcomes deposited in PubChem by National Center for Advancing Translational Sciences (NCATS).
